# Bioassay records: PubChem, several laboratories
# Rows were chosen to be rich in hits. Some 3.9% of all compounds tested hit in one or more screens of this group.
# SUMO HTRF inh: inhibitors of in vitro SUMOylation cascade, primary screen, biochemical, HTRF, uHTS | SUMO-conjugating enzyme UBC9 (Homo sapiens), P63279 | HTRF SUMOylation assay, SAE1/SAE2 + UBC9 | inhibition, % at 35 µM | 0.36% of 290,000 active; in the data active = inhibition above about 50%, passing the limit was not always enough
# Target sequence (P63279 whole entry, looked up): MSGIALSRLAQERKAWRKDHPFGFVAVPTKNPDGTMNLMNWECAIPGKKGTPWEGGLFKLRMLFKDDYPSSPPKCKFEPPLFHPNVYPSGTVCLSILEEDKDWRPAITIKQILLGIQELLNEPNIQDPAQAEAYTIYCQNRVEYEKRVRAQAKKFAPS
# NTR1 ag: agonists of human NTR1, primary screen, imaging, U2OS cells, beta-arrestin-GFP, high content; Neurotensin receptor type 1 (Homo sapiens), P30989; NTR1-U2OS beta-arrestin-GFP spot imaging, agonist mode; activation, % at 20 µM; 0.17% of 330,000 active; AID 493036, 2011;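 active = activation at or above 40% of the spot to cytoplasm intensity ratio, with at least 20 cells analyzed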;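 note: 0% = DMSO without peptide and 100% = 100 nM NTR1 peptide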
# Target sequence (P30989 whole entry, looked up): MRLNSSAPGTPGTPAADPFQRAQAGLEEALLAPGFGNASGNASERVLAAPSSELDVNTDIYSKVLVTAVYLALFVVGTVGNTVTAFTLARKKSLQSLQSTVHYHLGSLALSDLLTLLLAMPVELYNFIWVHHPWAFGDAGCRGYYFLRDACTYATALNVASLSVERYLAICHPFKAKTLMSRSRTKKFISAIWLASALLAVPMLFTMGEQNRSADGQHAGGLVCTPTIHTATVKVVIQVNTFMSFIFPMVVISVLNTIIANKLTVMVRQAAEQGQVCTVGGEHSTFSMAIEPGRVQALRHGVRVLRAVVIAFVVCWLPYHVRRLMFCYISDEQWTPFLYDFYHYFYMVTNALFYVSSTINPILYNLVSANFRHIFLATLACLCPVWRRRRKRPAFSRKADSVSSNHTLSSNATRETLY
# ALR H2O2 inh: inhibitors of human ALR sulfhydryl oxidase, primary screen, biochemical, H2O2 detection, HRP-luminol luminescence, single point | FAD-linked sulfhydryl oxidase ALR (Homo sapiens), P55789 | 3.8% of 290,000 active | purified ALR, DTT oxidation | inhibition, % (test concentration not listed);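 active = mean replicate inhibition above about 79%, with every replicate also reaching it, limit read from the data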
# Cardio protect: cardioprotection against H2O2-induced cell death, primary screen, uHTS, H9c2 cells, ATPLite luminescence; H9c2 cardiomyocytes, H2O2 injury protection, 2 h; protection from H2O2 cell death, % at 20 µM; AID 588492, 2011; 0.63% of 360,000 active;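 active = compounds giving at least 50% protection of heart cells from peroxide-induced death in the single-dose screen, raw or plate-pattern-corrected value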;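 note: 0% = DMSO wells with peroxide and 100% = DMSO wells without peroxide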
# An asterisk follows results filed as active; ? = inconclusive; nt = not tested or not shown.
SMILES,SUMO HTRF inh,NTR1 ag,ALR H2O2 inh,Cardio protect
CCCNC(=O)c1ccc2c(=O)c(O)c(-c3ccc(OC)cc3)[nH]c2c1,40.9,-5.1,3.9,34.8
Cc1cc(O)ccc1Nc1nc(-c2sc(N)nc2C)cs1,8.3,-0.5,85.3*,14.7
CCCC1C2CN(C(C)C)CC=C2C(C#N)=C(N)C1(C#N)C#N (stereo not given),32.9,nt,66.2,7.9
CCN(CC)S(=O)(=O)c1ccc(C(=O)Nc2nnc(CSC)o2)cc1,8.9,-0.5,91.0*,0.4
O=C(/C=C/c1cccs1)Nc1ccc(Br)cn1,6.3,-0.1,0.8,-7.7
COc1ccc(Cc2nnc(Nc3ccccc3OC)[nH]c2=O)cc1,13.9,0.3,0.5,-2.1
COc1ccc(OCC(=O)N/N=C2\CCCCc3ccccc32)cc1,1.5,-0.8,-4.9,0.0
CCOC(=O)c1ccccc1NC(=O)/C=C/C(=O)O,1.6,0.6,98.2*,1.0
O=C(/C=C/c1ccc(O)cc1)c1ccccc1,8.3,3.7,99.4*,-9.8
CCCCc1ccc(Nc2nc(CCC)cc(=O)[nH]2)cc1,-13.4,16.1,-4.6,-23.6
O=c1cc(-c2ccccc2Cl)oc2c(NS(=O)(=O)c3cc(Cl)cc(Cl)c3O)ccc(O)c12,49.4,23.9,97.2*,-27.1
O=C1C2CC=C(Cl)CC2C(=O)N1CNc1ccccn1 (stereo not given),2.7,0.0,-4.7,11.0
COCOCCn1cc(CN2CCS(=O)(=O)N(Cc3ccc(-c4ccc(C)cc4)cc3)C(C)C2=O)nn1 (stereo not given),nt,nt,nt,-11.1
N#CC1(C#N)CC(C=O)=C(N)C1(C#N)CC(=O)C12CC3CC(CC(C3)C1)C2 (stereo not given),19.1,1.1,96.3*,0.4
CCc1c(O)nc(SCc2nc3ccccc3c(=O)[nH]2)[nH]c1=O,-31.5,-1.2,98.0*,0.3
Cc1ccc(S(=O)(=O)Nc2nc(C)c(C(=O)NN)s2)cc1,20.7,0.7,-5.7,9.5
O=C(CSc1ncc(-c2ccccc2)[nH]1)Nc1cccc(O)c1,8.4,-0.8,99.0*,2.4
COc1cccc(/C=C2\SC(=S)N(C(C)C(=O)NC3C=CS(=O)(=O)C3)C2=O)c1 (stereo not given),-1.2,1.0,61.6,-4.9
CCOc1cc(CN2CCN(CCc3ccccc3)C(CCO)C2)ccc1OC (stereo not given),-4.1,2.3,-3.6,-1.9
Cc1cc(C)nc(N2CCN(CC(=O)NCc3ccccc3)CC2)n1,8.4,-1.9,2.5,-1.7
CC(=O)N1CCN=C1SCc1ccc(Cl)cc1,12.0,-0.1,98.2*,-3.2
Cc1ccc(CNC(=O)c2ccc3c(=O)c(O)c(-c4ccc(C)cc4)[nH]c3c2)cc1,48.0,-2.9,5.8,59.2*
COc1ccccc1NC(=O)CSc1nnc(-c2ccccn2)n1Cc1ccco1,-11.3,33.2,97.1*,9.5
Cc1c(-c2ccccc2)c(=O)oc2cc(O)ccc12,34.8,1.1,-5.4,-2.0
O=C(NCc1cccnc1)c1ccc(COc2ccccc2Cl)cc1,8.8,2.2,98.3*,-25.6
SMILES,SUMO HTRF inh,NTR1 ag,ALR H2O2 inh,Cardio protect
O=C(O)COc1ccccc1/C=N/n1c(C2CCCCC2)n[nH]c1=S,6.1,0.0,96.6*,1.8
COc1cc(/C=N/Nc2nc(C)cc(C)n2)ccc1O,nt,nt,nt,0.2
O=C(CN1CCN(c2ccccn2)CC1)Nc1ccc([N+](=O)[O-])cc1C(=O)Nc1ccccc1F,-2.2,12.4,8.1,62.9*
CNc1nc(-c2ccc3c(c2)CCN3C(=O)c2ccccc2F)cs1,-2.3,nt,nt,-20.1
CCn1cnc2cc(NCc3ccncc3)ccc21,19.2,-0.1,81.7*,1.5
CCN(CC)c1ccc(CNCc2cccs2)cc1,15.9,2.6,99.0*,-9.4
c1ccc(NCCCNc2ccccc2)cc1,10.0,-0.5,98.3*,4.5
COC(=O)c1c(NC(=O)CSc2ccccc2N)sc(C)c1C,-10.3,4.7,-14.5,3.8
COC(=O)Nc1ccc(SCC(=O)c2cccc([N+](=O)[O-])c2)cc1,3.5,4.9,99.0*,-4.6
CC1(C)OC(=O)C(=NNc2ccc(O)cc2)C(=O)O1,24.6,0.7,99.3*,27.8
O=C(c1cn(-c2ccccc2)nc1-c1cccs1)N1CCN(c2ccccc2)CC1,-6.5,5.1,-7.2,-7.6
O=S(=O)(Nc1c(O)ccc2ccccc12)c1ccc(F)cc1,nt,0.0,?,-10.6
Cc1ccc(CSCc2ccc(C(=O)NCCCN3CCOCC3)o2)cc1,1.5,-1.1,54.4,0.6
CCOc1cc(/C=N/O)cc(Br)c1OCC,5.1,1.0,2.6,11.7
O=C(NCc1nc2ccccc2[nH]1)C1=C[C@H](c2ccc3c(c2)OCO3)C[C@H](OCCCCO)O1,-0.1,-1.6,-2.9,4.8
CCOc1cc(/C=N/Nc2nc(C)cc(=O)[nH]2)ccc1O,-6.5,0.7,95.8*,1.3
CCN(CC)S(=O)(=O)c1cccc(C(=O)N/N=C/c2cc(OC)c(O)c(OC)c2)c1,-0.2,0.5,99.3*,-0.5
Cc1cccc(N2CCN(C(=O)c3ccc4nc[nH]c4c3)CC2)c1C,-10.9,1.3,11.9,-3.3
C=CCc1cc(C)ccc1OCC(O)CN1CCN(c2ccccc2)CC1 (stereo not given),-20.1,4.3,26.5,-7.1
O=C(N/N=C/c1ccc(-c2cccc([N+](=O)[O-])c2)o1)c1ccc([N+](=O)[O-])cc1,22.1,5.6,0.5,71.9*
CCC(Oc1ccccc1)C(=O)Nc1ccccc1N1CCCC1 (stereo not given),-11.2,3.1,31.9,-6.2
CC1C/C(=N/NC(=O)c2cccc(F)c2)c2ccc(O)cc2C1 (stereo not given),10.1,0.4,98.8*,-4.0
COc1ccc(/C=N/Nc2ccc(C(=O)O)cc2)cc1Br,-2.9,1.2,98.6*,9.3
C=CCn1cnnc1SCC(=O)NCC1COc2ccccc2O1 (stereo not given),nt,-1.0,nt,-5.8
Nc1c(/C=C2/C=CC(=O)C(O)=C2)c(=O)nc2sc(CC(=O)N3CCOCC3)nn12,nt,nt,nt,0.4
SMILES,SUMO HTRF inh,NTR1 ag,ALR H2O2 inh,Cardio protect
O[Si](CCCN1CCCCC1)(c1ccc(F)cc1)C1CCCCC1 (stereo not given),nt,4.0,nt,-12.5
CCC(=O)N1CCN=C1SCc1ccccc1,7.7,1.8,-7.5,5.9
CN(CC(=O)Nc1ccc(Cl)c(Cl)c1)C(=O)C12CC3CC(CC(C3)C1)C2,-10.9,3.7,-3.9,-13.8
CSc1ccc(-c2nc(CSCC(=O)NC3CC3)c(C)o2)cc1,22.6,-1.3,98.4*,-1.4
COc1ccc(CCN2C(=O)CC(Cc3cccc(C)c3)C2=O)cc1OC (stereo not given),13.7,1.8,0.7,2.1
Cc1ccc(S(=O)(=O)Nc2cc(C)c(O)cc2C)cc1,-2.8,-0.5,98.2*,-10.8
Cc1cccc(OCCC(=O)Nc2ccc(C)c(S(=O)(=O)N3CCCCC3)c2)c1,-23.2,nt,-20.9,-10.3
Cc1ccc(NC(=O)C2CCN(S(=O)(=O)c3cccc4cccnc34)CC2)nc1,16.7,-1.2,95.5*,7.4
Cc1cc(Br)ccc1NCc1ccccn1,-23.3,-1.4,98.4*,-2.5
